Bioassay records as filed in PubChem.
GPT2 inhibitor: blocks human glutamate pyruvate transaminase 2 | AID 1671188 | Recombinant GPT2, coupled pyruvate oxidase/HRP Amplex Red fluorescence | Potency, µM (titrated, usually from 57.7 µM), inactives show top-dose activity change, negative = inhibition, actives largely listed as inhibitors | hit rate 0.25% among 100,000; note: nearly all actives have a fitted effect of over 60% in size
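Inhibition is scored from Amplex Red fluorescence generated when pyruvate oxidase and HRP act on pyruvate released by GPT2. Reactions contain 10ng/uL enzyme, 250uM a-KG and 2mM L-alanine and run 30 min at room temperature.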
3T3 cytotox: cytotoxic compounds in NIH 3T3 cells | NIH 3T3 viability, CellTiter-Glo ATP luminescence, 48-72 h | Potency, µM (series often up to 96.7 µM), for inactives: at the top dose activity change, negative = cytotoxicity, usual class: inhibitors | hit rate 4.3% among 94,000; note: nearly all actives have a fitted effect of over 55% in size
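Cytotoxicity is measured as loss of cellular ATP: NIH 3T3 cells (400/well) are exposed to compound for 48 or 72 hr at 37 °C, then CellTiter-Glo luminescence is imaged after 10 min at room temperature.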
HEK cytotox: HEK 293 cell cytotoxicity | HEK 293 viability, ATP luminescence (CellTiter-Glo), 48-72 h | Potency, µM (highest dose often 115 µM), for inactives: at the highest dose activity change, negative = cytotoxicity, most hits filed as inhibitors | hit rate 6.6% among 94,000 | AID 1345083; note: nearly all actives have a fitted effect of over 60% in size
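ATP-coupled CellTiter-Glo luminescence served as viability read-out, recorded 10 min after reagent addition at room temperature. HEK 293 cells, 250 cells/well, had been incubated with pintool-transferred compound for 48 or 72 hr at 37 degree Celsius.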
FLuc inh: inhibitors of firefly (Photinus pyralis) luciferase. Potency, µM (series often up to 115 µM), most hits filed as inhibitors. purified P. pyralis luciferase, luminescence, biochemical. hit rate 2.5% among 76,000; note: nearly all actives have a fitted effect of over 65% in size
Target sequence (P08659 whole entry, looked up): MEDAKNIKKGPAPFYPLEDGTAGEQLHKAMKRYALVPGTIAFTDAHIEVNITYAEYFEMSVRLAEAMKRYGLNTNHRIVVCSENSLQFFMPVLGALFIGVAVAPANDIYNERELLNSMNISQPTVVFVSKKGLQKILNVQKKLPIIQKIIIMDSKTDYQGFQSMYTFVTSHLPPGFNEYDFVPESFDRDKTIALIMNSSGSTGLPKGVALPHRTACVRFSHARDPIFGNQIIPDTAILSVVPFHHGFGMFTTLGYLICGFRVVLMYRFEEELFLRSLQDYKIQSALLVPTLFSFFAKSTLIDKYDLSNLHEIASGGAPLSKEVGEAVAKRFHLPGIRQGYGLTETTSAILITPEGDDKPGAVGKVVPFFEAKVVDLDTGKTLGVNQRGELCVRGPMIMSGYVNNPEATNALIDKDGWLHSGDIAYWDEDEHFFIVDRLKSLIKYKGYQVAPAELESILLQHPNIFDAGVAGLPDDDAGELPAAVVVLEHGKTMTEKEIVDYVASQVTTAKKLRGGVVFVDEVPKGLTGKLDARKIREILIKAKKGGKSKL
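Luminescence read by CCD imaging after purified firefly luciferase (10nM final) was added to substrate buffer holding 10uM D-luciferin and 10uM ATP, pH 7.5, pre-dosed with compound.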
NPR1 antag: human Npr1 receptor antagonism. HEK293 hNpr1 GloSensor cGMP, ANP-stimulated luminescence. Potency, µM (titrated, usually from 46.3 µM), inactives show top-dose activity change, negative = inhibition, most hits filed as inhibitors. hit rate 1.6% among 76,000. AID 1347048; calls by dose curve; note: nearly all actives have a fitted effect of over 60% in size
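HEK293 cells stably expressing human Npr1 and cGMP GloSensor pGS-40F, loaded 2 h with 2% GloSensor reagent, given compound 30 min at room temperature. Luminescence read before and 20 min after 0.1 nM hNppA.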
An asterisk follows results filed as active; i = inactive; ? = inconclusive; . = no result shown; [ ] = remark or other dose. An excerpt weighted towards active compounds, which were near 10% of everything screened. Unless noted, calls come from the whole dose curve; as a rule, active = well fitted curve in the direction sought with a large enough effect; inconclusive = small, poorly fitted or top-dose-only effect, or another doubt; inactive = no such curve, though single readings can be large; an effect the other way counts as inactive or inconclusive. % is set by controls: 0 for no effect and ±100 for the full control effect; potency is the fitted concentration of half-maximal effect.

SMILES	GPT2 inhibitor	3T3 cytotox	HEK cytotox	FLuc inh	NPR1 antag
CCn1cc(S(=O)(=O)N2CCC(Oc3ccccc3-c3nc(C)no3)C2)cn1 (centres undefined)	4%	0%	1%	.	.
COc1ccc(-c2noc([C@@H]3C[C@H](NCc4ccc(S(C)(=O)=O)cc4)CN3C)n2)cc1	0%	-29%	?	45µM*	?
Cc1cc(S(=O)(=O)N2CCC(Oc3ncccc3C(=O)N3CCOCC3)C2)ccc1F (centres undefined)	i	-7%	-2%	i	-3%
COC(=O)CNC(=O)c1nc(-c2cc(Cl)cc(Cl)c2)c2ccccn12	-11%	-15%	35µM*	i	-25%
O=C(Nc1ccc(Oc2ccccc2)cc1)N[C@H]1CO[C@H]2[C@@H]1OC[C@H]2OC(=O)Nc1cccc2ccccc12	?	?	18µM*	i	?
O=C(NC1CCN(c2ccnc3ccnn23)CC1)c1ccccc1	i	?	?	.	.
COc1ccccc1Nc1ccnc(N2CCC(NC(=O)c3ccc(Cl)nc3)CC2)n1	-12%	-21%	?	.	.
O=C(NCc1ccccn1)c1cccc(OC2CCN(c3cnccn3)CC2)c1	4%	?	45µM*	i	?
O=C(NCc1ccccc1)C1CCN(C(=O)c2nnn3c2COC(c2ccc(F)cc2)C3)CC1 (centres undefined)	i	-16%	11%	i	1%
CC1CCC2(CC1)NC(=O)N(CC(=O)Nc1cccc(C(F)(F)F)c1)C2=O (centres undefined)	i	?	25µM*	i	-10%
CC(=O)NC1CCN(Cc2cccc(-c3cccc(C)c3)c2)CC1	i	100µM*	?	.	.
OCc1ccc(-c2cc(-c3ccncc3)c3cncn3c2)cc1	-7%[88.5 µM]	40µM*	?	i	2%[70.6 µM]
CC(C)CC(=O)N1CCC(N2C(=O)C3(CCCC3)C2c2ccccc2)CC1 (centres undefined)	i	45µM*	?	i	-3%
Clc1cccc(-c2cnc([C@@H]3COCCN3Cc3c[nH]c4ccccc34)[nH]2)c1	0%[88.5 µM]	?	?	i	?
O=C(COc1ccccc1)N1CC(CNc2cccnc2)C2(C1)CN(c1ccccc1)C2 (centres undefined)	i	?	71µM*	i	-12%[70.6 µM]
Cc1cccc(-c2nc3ccc(C(=O)N4CCOCC4)cc3o2)n1	?	22µM*	32µM*	.	.
CCCS(=O)(=O)N1CCC(Oc2ccc(-c3noc(-c4ccccc4)n3)cc2)C1 (centres undefined)	i	?	?	?	-15%
O=C(c1ccc(C(F)(F)F)cc1)N1CCC12Cc1ccccc1NC2=O (centres undefined)	1%	-18%	?	i	0%
CN(C)c1ccc(CN2CCCC3(C2)NC(=O)c2ccccc2O3)cc1 (centres undefined)	-9%	-4%	0%	i	2%
CC(=O)NC[C@@H]1C=C(C)[C@H](Cc2nc3ccccc3[nH]2)C[C@H]1C(C)C	i	?	?	i	-21%[70.6 µM]
COCCN1CCNc2cc(Nc3cccc(N(C)C)c3)ncc2C1	i	?	?	?	-2%[70.6 µM]
N#Cc1cccc(CN2CC[C@@H]3OCC(=O)N(Cc4c[nH]c5ccccc45)[C@H]3CC2)c1	2%[88.5 µM]	?	100µM*	i	-9%[70.6 µM]
O=C(NC1CCCCC1)c1nc2sccn2c1-c1ccccc1	i	?	63µM*	.	.
COc1ccc(-c2cc(-c3ccncc3)c3cncn3c2)cn1	-14%[88.5 µM]	?	?	i	-3%[70.6 µM]
Cc1ccc(CNC(=O)C2(c3ccc(NC(=O)C4CC4)cc3)CCCCC2)o1	2%	?	45µM*	i	-10%
SMILES	GPT2 inhibitor	3T3 cytotox	HEK cytotox	FLuc inh	NPR1 antag
O=C(NCc1cccc(C(F)(F)F)c1)C1CCN(Cc2ccccc2-c2ccccc2F)CC1	.	?	25µM*	.	.
CN(C)CCCC(=O)N1Cc2ccccc2CC2(CCCCN2Cc2ccccc2)C1 (centres undefined)	i	?	79µM*	.	.
O=C(c1ccc(C(F)(F)F)cc1)N1CCC(C(=O)N2CCC(N3CCOCC3=O)CC2)CC1	i	-23%	?	.	.
Cn1cc(CN2CCCN(S(=O)(=O)c3ccccc3)CCC(=O)NCC2)c2ccccc21	4%	?	?	i	-9%
O=C(Cc1c[nH]c2ncc(-c3cccnc3)cc12)Nc1ccc(F)cc1	0%[88.5 µM]	28µM*	?	i	-15%[70.6 µM]
CN1CCC2(C1)CN(CC1CCOCC1)c1ccc(C(=O)Nc3ccccc3)cc12 (centres undefined)	3%[88.5 µM]	?	100µM*	50µM*	-15%[70.6 µM]
Cc1nn2c(c1-c1ccnn1C(C)C)N(C(=O)C(C)C)CCC2	-10%[88.5 µM]	?	i	i	5%[70.6 µM]
CN(Cc1ccc(-c2ccccc2)cc1)C(=O)Cc1cccc(Cl)c1	i	?	63µM*	?	?
CCN1CCN(c2ccc(Nc3cc(N(C)C(=O)Nc4c(Cl)c(OC)cc(OC)c4Cl)ncn3)cc2)CC1	8.9µM*	.	.	.	.
Cc1ccc(N2CCC(NC(=O)Cc3cccc(F)c3)C2=O)cc1 (centres undefined)	i	32µM*	25µM*	i	7%
COCCN1CCNc2nc(COc3ccc(C(C)C)cc3)n(Cc3ccccc3)c2C1=O	1%	?	63µM*	i	0%
COC(=O)[C@@H]1Cc2ncn(C)c2CN1S(=O)(=O)c1ccc(Cl)cc1	1%[88.5 µM]	?	-3%[172 µM]	i	-2%[70.6 µM]
Cc1cc(C)c(CNC(=O)c2cc(-c3ccccc3)cc3c2OCCN3C)c(=O)[nH]1	5%[88.5 µM]	?	?	i	-14%[70.6 µM]
O=C(Cc1ccccc1)NCC1CN(Cc2cccc(Cl)c2)CC12CN(c1ccccc1)C2 (centres undefined)	0%	?	?	i	-3%
COc1cccc(CC(=O)Nc2ccc3c(c2)CN(Cc2ccccc2Cl)C(=O)C(C)O3)c1 (centres undefined)	-5%	?	?	i	-28%
CN(C)c1ccc(NC(=S)N[C@H]2CO[C@H]3[C@@H]2OC[C@H]3OC(=O)Nc2cccc3ccccc23)cc1	8.9µM*	?	-27%	32µM*	-3%
COc1cccc(C2CCN(Cc3cn(-c4ccccc4)nn3)C2)c1OC (centres undefined)	-23%	?	79µM*	i	-4%
COCCN1C(=O)c2ccccc2C(C(=O)Nc2nc3ccccc3[nH]2)C12CCCCC2 (centres undefined)	-5%	?	79µM*	i	-15%
c1cncc(-c2cnc3n[nH]c(-c4ccc5c(c4)OCO5)c3n2)c1	0%[88.5 µM]	?	28µM*	i	-18%[70.6 µM]
COc1cccc(-c2cccc(CN)c2)c1	-6%[88.5 µM]	?	-26%[172 µM]	.	.
Cc1cc(C)c(CNC(=O)c2cc(-c3ccccc3F)cc3c2OCCN3C)c(=O)[nH]1	1%[88.5 µM]	50µM*	71µM*	i	-18%[70.6 µM]
O=C(CN1C(=O)CCC1=O)N1CCC(CCOc2ccccc2F)C1 (centres undefined)	-9%	-28%	45µM*	i	?
